# Results filed as inconclusive are left out. Where a call stands in place of a potency, no number is given. The source made the active and inactive calls. Unless noted, the call rests on the fitted dose curve; in most records, active means well fitted curve in the direction sought with a large enough effect; inconclusive means small, poorly fitted or top-dose-only effect, or another doubt; inactive means no such curve, though single readings can be large; an effect the other way counts as inactive or inconclusive.
# Experiments:
# [1] = NCATS anti-infectives library activity on HEK293 viability as a counter-qHTS vs the C. elegans viability qHTS (AID 1745854); details: HEK293 viability counter-screen; series mostly up to 41.8 µM; further: potency means the concentration at half of the fitted maximal effect
# How it was run: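 CellTiter-Glo luminescence, read on a CCD imager, scored viability of HEK293 cells after 24 hr compound exposure at 37C. Library tested in several concentrations, 1:5 steps, up to 41.7 uM; digitonin served as control.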
# [2] = biological target: Catechol O-methyltransferase (Homo sapiens) (UniProt P21964); assay: Confirmatory Screen for Target Class Profiling of Small Molecule Inhibitors of Methyltransferases (AID 1745852; calls by dose curve; further: potency means the concentration at half of the fitted maximal effect); details: MTase-Glo luminescence, SAH detection, recombinant enzyme; measured here: COMT max response; stronger effect = lower value
# Catechol O-methyltransferase (Homo sapiens), sequence (P21964 whole entry, looked up): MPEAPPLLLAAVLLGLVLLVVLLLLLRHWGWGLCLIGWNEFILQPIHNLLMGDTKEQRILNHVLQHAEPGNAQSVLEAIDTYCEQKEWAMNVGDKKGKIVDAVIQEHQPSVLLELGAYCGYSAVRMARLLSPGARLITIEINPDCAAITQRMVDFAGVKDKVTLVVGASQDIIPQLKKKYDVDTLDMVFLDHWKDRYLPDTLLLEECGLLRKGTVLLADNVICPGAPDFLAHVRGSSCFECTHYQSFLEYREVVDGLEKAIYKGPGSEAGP
# [3] = biological target: Guanidinoacetate N-methyltransferase (Homo sapiens) (UniProt Q14353); assay: as above; details: MTase-Glo luminescence, SAH detection, recombinant enzyme; activity change, negative = inhibition: at 57.3 µM (top of the series)
# [4] = biological target: Nicotinamide N-methyltransferase (Homo sapiens) (UniProt P40261); assay: as above; details: MTase-Glo luminescence, SAH detection, recombinant enzyme; measured here: NNMT max response; stronger effect = lower value
# Nicotinamide N-methyltransferase (Homo sapiens), sequence (P40261 whole entry, looked up): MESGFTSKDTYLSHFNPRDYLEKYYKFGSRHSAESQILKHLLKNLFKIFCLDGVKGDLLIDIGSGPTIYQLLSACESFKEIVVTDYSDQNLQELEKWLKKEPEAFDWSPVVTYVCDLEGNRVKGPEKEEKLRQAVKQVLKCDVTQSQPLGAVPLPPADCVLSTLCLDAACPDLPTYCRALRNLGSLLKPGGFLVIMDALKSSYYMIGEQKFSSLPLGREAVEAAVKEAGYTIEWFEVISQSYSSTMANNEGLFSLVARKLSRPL
# [5] = biological target: Phenylethanolamine N-methyltransferase (Homo sapiens) (UniProt P11086); assay: as above; details: MTase-Glo luminescence, SAH detection, recombinant enzyme; measured here: PNMT max response; stronger effect = lower value
# Phenylethanolamine N-methyltransferase (Homo sapiens), sequence (P11086 whole entry, looked up): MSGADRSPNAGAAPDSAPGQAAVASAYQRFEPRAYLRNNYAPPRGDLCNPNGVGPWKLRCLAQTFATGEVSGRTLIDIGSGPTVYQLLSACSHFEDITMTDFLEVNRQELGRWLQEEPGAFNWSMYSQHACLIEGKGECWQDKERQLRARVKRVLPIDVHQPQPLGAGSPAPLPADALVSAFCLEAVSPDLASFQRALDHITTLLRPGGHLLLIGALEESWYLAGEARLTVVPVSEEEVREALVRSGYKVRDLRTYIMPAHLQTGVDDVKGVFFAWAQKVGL
# [6] = Viability counterscreen for antagonist of constitutive androstane receptor (CAR) against the NCATS DSHEA and TCM libraries (AID 1794837); details: CAR reporter cell line viability counterscreen, qHTS; series mostly up to 40 µM;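 further: compound exposure lasted 24 h before viability reading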
# How it was run: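 Cells: HepG2 line carrying CYP2B6 reporter and hCAR, seeded and attached 5 h. Then pin-transferred test substances plus agonist CITCO at 48 uM final; 24 h incubation; fluorogenic viability reagent, 1 h.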
# [7] = biological target: Rap guanine nucleotide exchange factor 3 (Homo sapiens) (UniProt O95398); assay: Confirmatory qHTS for agonist of cAMP-regulated guanine nucleotide exchange factor 3 (EPAC1) (AID 1645881); details: EPAC1 Rap1B BODIPY-GDP exchange fluorescence, 100% = cAMP control response; series mostly up to 154 µM;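 further: EPAC1 catalysed release of BODIPY-GDP from Rap1B seen as fluorescence loss; nearly all actives have a fitted effect of over 75% in size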
# Rap guanine nucleotide exchange factor 3 (Homo sapiens), sequence (O95398 whole entry, looked up): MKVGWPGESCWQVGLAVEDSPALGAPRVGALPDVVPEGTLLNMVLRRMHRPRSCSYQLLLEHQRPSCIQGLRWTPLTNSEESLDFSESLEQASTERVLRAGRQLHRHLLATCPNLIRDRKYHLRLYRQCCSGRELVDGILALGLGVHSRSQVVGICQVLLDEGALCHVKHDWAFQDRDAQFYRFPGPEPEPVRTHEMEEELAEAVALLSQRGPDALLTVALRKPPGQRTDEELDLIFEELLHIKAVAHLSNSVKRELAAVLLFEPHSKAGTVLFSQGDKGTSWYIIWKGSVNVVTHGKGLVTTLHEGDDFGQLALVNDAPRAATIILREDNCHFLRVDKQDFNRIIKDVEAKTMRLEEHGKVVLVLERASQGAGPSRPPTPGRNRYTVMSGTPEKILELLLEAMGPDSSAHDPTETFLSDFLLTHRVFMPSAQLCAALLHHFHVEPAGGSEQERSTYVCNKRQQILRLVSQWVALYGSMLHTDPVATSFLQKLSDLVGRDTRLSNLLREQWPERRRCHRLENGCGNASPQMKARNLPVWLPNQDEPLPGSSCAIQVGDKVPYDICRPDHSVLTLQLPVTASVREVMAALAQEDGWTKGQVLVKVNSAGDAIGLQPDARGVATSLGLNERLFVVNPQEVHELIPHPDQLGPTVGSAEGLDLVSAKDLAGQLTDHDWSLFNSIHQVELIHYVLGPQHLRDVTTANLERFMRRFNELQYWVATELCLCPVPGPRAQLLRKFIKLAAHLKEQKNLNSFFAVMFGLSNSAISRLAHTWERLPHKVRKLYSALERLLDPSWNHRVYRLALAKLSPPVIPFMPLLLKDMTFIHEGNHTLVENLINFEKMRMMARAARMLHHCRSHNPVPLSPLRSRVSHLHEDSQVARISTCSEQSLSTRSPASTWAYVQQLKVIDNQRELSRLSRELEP
# [8] = biological target: Rap guanine nucleotide exchange factor 4 (Homo sapiens) (UniProt Q8WZA2); assay: Confirmatory qHTS for agonist of cAMP-regulated guanine nucleotide exchange factor 4 (EPAC2) (AID 1645884); details: EPAC2 GEF activity, Rap1B-BODIPY-GDP fluorescence, percent relative to cAMP agonist control; series mostly up to 154 µM;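 further: nucleotide exchange releases bodipy-GDP from Rap1 and this lowers its fluorescence; nearly all actives have a fitted effect of over 65% in size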
# Rap guanine nucleotide exchange factor 4 (Homo sapiens), sequence (Q8WZA2 whole entry, looked up): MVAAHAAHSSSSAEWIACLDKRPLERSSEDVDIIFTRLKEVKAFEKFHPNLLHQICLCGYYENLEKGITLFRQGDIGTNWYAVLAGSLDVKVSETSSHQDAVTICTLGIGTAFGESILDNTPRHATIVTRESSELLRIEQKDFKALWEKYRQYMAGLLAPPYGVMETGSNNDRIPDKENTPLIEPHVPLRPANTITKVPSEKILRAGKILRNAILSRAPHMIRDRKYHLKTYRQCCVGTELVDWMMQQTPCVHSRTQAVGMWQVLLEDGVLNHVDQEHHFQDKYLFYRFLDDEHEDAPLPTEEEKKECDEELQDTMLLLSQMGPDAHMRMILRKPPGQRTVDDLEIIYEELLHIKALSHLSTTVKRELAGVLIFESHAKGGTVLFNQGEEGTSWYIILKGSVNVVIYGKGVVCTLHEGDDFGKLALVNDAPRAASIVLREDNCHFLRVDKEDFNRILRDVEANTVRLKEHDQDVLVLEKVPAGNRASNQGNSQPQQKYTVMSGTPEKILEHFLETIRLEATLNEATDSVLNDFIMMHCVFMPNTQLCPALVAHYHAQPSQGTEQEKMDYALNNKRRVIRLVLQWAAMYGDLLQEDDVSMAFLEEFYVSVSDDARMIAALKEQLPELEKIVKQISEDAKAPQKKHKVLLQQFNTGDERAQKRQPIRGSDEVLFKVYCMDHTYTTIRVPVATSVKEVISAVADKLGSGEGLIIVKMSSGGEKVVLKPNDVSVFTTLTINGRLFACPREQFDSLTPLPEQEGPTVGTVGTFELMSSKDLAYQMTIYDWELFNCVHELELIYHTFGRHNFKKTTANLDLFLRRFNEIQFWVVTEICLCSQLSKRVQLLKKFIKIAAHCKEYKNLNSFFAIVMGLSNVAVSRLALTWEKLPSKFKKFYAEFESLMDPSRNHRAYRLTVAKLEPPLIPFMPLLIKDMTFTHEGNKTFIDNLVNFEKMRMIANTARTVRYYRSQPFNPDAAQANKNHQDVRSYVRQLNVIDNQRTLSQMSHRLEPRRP
# [9] = biological target: Rap guanine nucleotide exchange factor 4 (Homo sapiens) (UniProt Q8WZA2); assay: Confirmatory qHTS for antagonist of cAMP-regulated guanine nucleotide exchange factor 4 (EPAC2) (AID 1645885); details: EPAC2 Rap1B-BODIPY-GDP exchange fluorescence, biochemical; series mostly up to 114 µM; further: nearly all actives have a fitted effect of over 25% in size
# [10] = NCATS anti-infectives library activity on the primary C. elegans qHTS viability assay (AID 1745855; calls by dose curve); details: C. elegans worm area imaging, day 7; at 41.8 µM (top of the series)
# How it was run: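 Titration-based screen in worms: eggs hatched overnight in M9, L1 larvae fed TOP10 capsules in S medium with compound, incubated 21 °C for 7 days; fluorescent objects gated by size and intensity at days 0, 3 and 7.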
smiles,measurement,setting,value
CCN[C@H]1C[C@H](C)S(=O)(=O)c2sc(S(N)(=O)=O)cc21,Potency,[1],inactive
CNS(=O)(=O)CCc1ccc2[nH]cc(C3CCN(C)CC3)c2c1,activity,[2],-4.91%
same,"activity change, negative = inhibition",[3],2.91%
same,activity,[4],-12.2%
same,activity,[5],-2.32%
O=S(=O)(c1cccc2cnccc12)N1CCCNCC1,Potency,[1],inactive
C1CCC(C(CC2CCCCN2)C2CCCCC2)CC1 (centres undefined),Potency,[1],15.8 µM (active)
COc1cc2ncnc(Nc3cccc(Cl)c3)c2cc1OC,activity,[2],-45.8%
same,Potency,[3],30.4 µM (active)
same,activity,[4],-29.1%
same,activity,[5],-45.8%
NNC(=O)c1ccncc1,outcome,[6],inactive
Cc1nnc(C(=O)NC(C)(C)c2nc(C(=O)NCc3ccc(F)cc3)c(O)c(=O)n2C)o1,Potency,[1],inactive
COc1ccc2cc3[n+](cc2c1OC)CCc1cc2c(cc1-3)OCO2,outcome,[6],inactive
Cc1cccc(N(C)C(=S)Oc2ccc3ccccc3c2)c1,outcome,[7],inactive
same,outcome,[8],inactive
same,outcome,[9],inactive
CCOC(=O)c1ccc(OC(=O)CCCCCN=C(N)N)cc1,Potency,[1],inactive
CC(C)(C)C(=O)OCOP(=O)(COCCn1cnc2c(N)ncnc21)OCOC(=O)C(C)(C)C,outcome,[10],inactive
NC(=O)c1cccc(N)c1,Potency,[1],inactive
CN(C)CCc1c[nH]c2ccc(C[C@H]3COC(=O)N3)cc12,outcome,[7],inactive
same,outcome,[8],inactive
same,outcome,[9],inactive
NC1(c2ccc(-c3nc4ccn5c(=O)[nH]nc5c4cc3-c3ccccc3)cc2)CCC1,activity,[2],-9.12%
same,"activity change, negative = inhibition",[3],-8.7%
same,activity,[4],-25.8%
same,activity,[5],-8.08%
O=C(O)c1cccnc1,outcome,[6],inactive
Cc1oc(=O)oc1CN1CCN(c2cc3c(cc2F)c(=O)c(C(=O)O)c2n3C(C)S2)CC1 (centres undefined),Potency,[1],inactive
COc1cc2c(Nc3ccc(Br)cc3F)ncnc2cc1OCC1CCN(C)CC1,activity,[2],-17.2%
same,"activity change, negative = inhibition",[3],-2.94%
same,activity,[4],-14.2%
same,activity,[5],-14.3%
CC(C)(Sc1cc(C(C)(C)C)c(O)c(C(C)(C)C)c1)Sc1cc(C(C)(C)C)c(O)c(C(C)(C)C)c1,Potency,[1],inactive
Clc1ccccc1CN1CCc2sccc2C1,Potency,[1],inactive
O=P(O)(O)C(O)(Cc1cccnc1)P(=O)(O)O,Potency,[1],inactive
CC(=O)Oc1ccccc1C(=O)Nc1ncc([N+](=O)[O-])s1,Potency,[1],inactive
Nc1nc(=S)c2[nH]cnc2[nH]1,Potency,[1],3.55 µM (active)
Cc1ccnc2c1NC(=O)c1cccnc1N2C1CC1,Potency,[1],inactive
COc1ccccc1OCC(O)COC(N)=O (centres undefined),Potency,[1],inactive
same,outcome,[10],inactive
CC(N)C12CC3CC(CC(C3)C1)C2 (centres undefined),Potency,[1],inactive
CC(C)Cn1cnc2c(N)nc3ccccc3c21,Potency,[1],inactive
O=C(N[C@H](CO)[C@H](O)c1ccc([N+](=O)[O-])cc1)C(Cl)Cl,Potency,[1],inactive
